Sampled rows, rich in hits. Any-hit rate of the full collection: about 18%.
DT40 TDP1 CPT: growth inhibition of DT40 Tdp1-/-;hTDP1 cells with camptothecin (screen for TDP1 inhibitors); 420,000 compounds, 12% hits; chicken DT40 Tdp1-/-;hTDP1 cells + 20 nM CPT, ATP luminescence, 48 h; Potency, µM (top dose mostly 46.2 µM), for the others: at the highest dose activity change, negative = growth inhibition, hits mostly inhibitors; further: potency means the concentration at half of the fitted maximal effect; on the % scale 0 is the no-effect control and ±100 the full control effect; nearly all actives have a fitted effect of over 55% in size
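Chicken DT40 Tdp1-/- cells complemented with human TDP1, 400 cells/well, exposed to compounds plus 20 nM camptothecin for at least 48 h at 37 C; viability read as ATP content by CellTiter-Glo luminescence.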
TGFb inhibitor: TGF-b pathway inhibition | HepG2 CAGA-GFP TGF-b/SMAD3 reporter, GFP fluorescence, 18 h; TGF-beta stimulated, 500 pg/mL final | Potency, µM (highest dose often 46.1 µM), for the others: at the highest dose activity, negative = inhibition, most hits filed as inhibitors | 410,000 compounds, 1.2% hits; further: potency means the concentration at half of the fitted maximal effect; on the % scale 0 is the no-effect control and ±100 the full control effect; nearly all actives have a fitted effect of over 65% in size
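Read-out: total well GFP (ex488/em500-530) summed from mean per-cell fluorescence. Cells: HEPG2 CAGA-GFP, 1% FBS DMEM, 18 h at 37 degrees C with 500 pg/mL final TGF-beta. Unstimulated wells served as the full-inhibition control; stimulated DMSO wells = 0%.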
TDP1 cell noCPT: qHTS for Inhibitors of human tyrosyl-DNA phosphodiesterase 1 (TDP1): qHTS in cells in absence of CPT. 420,000 compounds, 15% hits. Potency, µM (top dose mostly 46.2 µM), inactives show top-dose activity change, negative = growth inhibition, actives largely listed as inhibitors. DT40 Tdp1-/- hTDP1 cells, no CPT, ATP luminescence, 48 h; further: potency means the concentration at half of the fitted maximal effect; on the % scale 0 is the no-effect control and ±100 the full control effect; nearly all actives have a fitted effect of over 55% in size
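Luminescent ATP content (CellTiter-Glo) served as the growth readout. Knockout chicken DT40 cells expressing human TDP1 were exposed to compounds without camptothecin for a minimum 48 hr at 37 °C.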
TDP1 inh: blocks human tyrosyl-DNA phosphodiesterase 1; Q9NUW8; recombinant TDP1, AlphaScreen DNA substrate cleavage; Potency, µM (top dose mostly 130 µM), for inactives: top-dose activity change, negative = inhibition, actives largely listed as inhibitors; 350,000 compounds, 0.28% hits; AID 485290; further: potency means the concentration at half of the fitted maximal effect; on the % scale 0 is the no-effect control and ±100 the full control effect; nearly all actives have a fitted effect of over 40% in size
Target sequence (Q9NUW8 whole entry, looked up): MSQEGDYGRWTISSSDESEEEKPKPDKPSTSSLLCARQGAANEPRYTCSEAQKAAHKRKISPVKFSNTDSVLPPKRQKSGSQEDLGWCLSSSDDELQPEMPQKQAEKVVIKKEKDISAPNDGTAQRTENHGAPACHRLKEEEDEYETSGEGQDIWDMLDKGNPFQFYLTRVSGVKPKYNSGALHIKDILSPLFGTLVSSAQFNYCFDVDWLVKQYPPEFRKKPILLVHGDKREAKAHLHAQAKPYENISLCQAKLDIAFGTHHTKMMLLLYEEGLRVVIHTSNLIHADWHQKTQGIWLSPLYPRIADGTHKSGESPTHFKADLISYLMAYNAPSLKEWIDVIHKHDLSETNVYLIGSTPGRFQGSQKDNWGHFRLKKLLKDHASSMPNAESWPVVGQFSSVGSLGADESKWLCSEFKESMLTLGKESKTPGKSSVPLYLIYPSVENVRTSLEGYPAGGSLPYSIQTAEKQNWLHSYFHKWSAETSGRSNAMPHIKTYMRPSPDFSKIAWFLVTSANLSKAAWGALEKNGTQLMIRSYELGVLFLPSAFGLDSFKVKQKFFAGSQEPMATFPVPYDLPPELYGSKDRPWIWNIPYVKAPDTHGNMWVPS
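Enzyme-compound mixtures sat 15 min at room temperature, followed by a 5 min reaction with 15 nM final substrate and 10 min with AlphaScreen beads. Recombinant human Tdp1 was used at 1 nM final.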
IL1B secr inh: inflammasome signaling inhibition, IL-1 beta readout; THP-1 LPS/ATP IL-1B secretion, AlphaLISA, 16 h; stronger effect = lower value; activity change, % at 57.5 µM; 360,000 compounds, 4.7% hits; AID 743279; in the data active means activity change below about -50%; inconclusive means mostly about -30% to -49%; further: on the % scale 0 is the no-effect control and ±100 the full control effect
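Secreted IL-1B measured by AlphaLISA bead assay after 16 h compound exposure of THP-1 cells; compounds (final up to 57.5 uM) added 1 h before LPS (250 ng/mL) and ATP (1.25 mM) stimulation; lower signal means less secretion.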
HepG2 tox: kills HepG2 cells in TGF-b inhibitor counter-screen. HepG2 CAGA-GFP viability, ATP luminescence, 18 h. Potency, µM (top dose mostly 46.1 µM), without a hit: top-dose activity change, negative = cytotoxicity, actives largely listed as cytotoxic. 410,000 compounds, 0.76% hits. AID 588856; further: potency means the concentration at half of the fitted maximal effect
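HepG2 CAGA-GFP cells (1000/well, DMEM with 1% FBS) received compound, then TGF-beta at 500 pg/mL final, and were incubated 18 hours at 37 degrees C. Viability was read by CellTiter-Glo luminescence. Media-only wells were set as complete cell-killing and DMSO as no toxicity.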
Active calls of the source: *; u = inconclusive; x = no result shown; [ ] = dose if it differs, or a comment. Unless noted, the call rests on the fitted dose curve; in most records, active means well fitted curve in the direction sought with a large enough effect; inconclusive means small, poorly fitted or top-dose-only effect, or another doubt; inactive means no such curve, though single readings can be large; an effect the other way counts as inactive or inconclusive.

SMILES | DT40 TDP1 CPT | TGFb inhibitor | TDP1 cell noCPT | TDP1 inh | IL1B secr inh | HepG2 tox
O=C1c2ccccc2C(=O)c2c1ccc1c(=O)n(-c3ccccc3)[nH]c21 | u | -9% | 23µM* | 8% | -12 | -14%
O=C(CN1CCOCC1)c1cccc([N+](=O)[O-])c1 | -9% | 2% | -12% | x | x | -9%
CCOc1ccc(-c2cn3c(n2)sc2cc(C(=O)N4CCCC(C)C4)ccc23)cc1 (stereo unspecified) | 10µM* | -5% | 6.5µM* | -3% | x | 0%
COc1cc2c(c(OC)c1OC)-c1ccc(O)cc1C(NC(C)=O)CC2 (stereo unspecified) | 0.21µM* | -2% | 0.18µM* | x | 67 | 1%
CCOc1ccc(CN(CCc2ccc3c(c2)OCO3)Cc2cccc(Br)c2)cc1 | 2.1µM* | 0% | u | -1%[12.3 µM] | x | -47%
CN(C)C(=O)Oc1ccc2oc(=O)cc(-c3cc4ccccc4o3)c2c1 | -23% | -4% | -13% | 1% | 0 | -5%
O=C(/C=C/c1ccc(F)cc1)NNC(=O)CCN1CCN(Cc2ccccc2)CC1 | -24% | -26% | u | 6% | -20 | -22%
C[C@]12CCC(=O)C=C1CC[C@@H]1[C@@H]2C(=O)C[C@]2(C)C(=O)CC[C@@H]12 | -7% | 1% | 0% | 3% | 5 | -22%
N#CC1(N2CCCCC2)CCCCC1 | -4% | x | 0% | x | x | x
CC(C)C[C@@H]1COc2cccc(N3CCN(C)CC3)c2S(=O)(=O)N1 | -3% | x | -12% | x | 11 | x
O=C1c2ccccc2C(=O)N1Cc1nc2ccccc2c(=O)n1-c1ccccn1 | -1% | -6% | -9% | -2% | 16 | 3%
COc1cc2c(cc1O)-c1c(O)c(OC)cc3c1[C@H](C2)N(C)CC3 | -43% | x | u | -5%[56.1 µM] | x | x
O=C1NC(=S)SC1=Cc1ccc(N(CCCl)CCCl)cc1 | 13µM* | 32% | 16µM* | x | -19 | -3%
CCSC(=O)Cl | x | x | x | 15% | x | x
OC12CCCCC1C(c1ccccc1)NCC2 (stereo unspecified) | -20% | 14% | -2% | -1% | 0 | -4%
COc1c(OP2(=S)OCC(C)(C)CO2)cnn(C2CCCCC2)c1=O | 23µM* | 15% | 21µM* | x | -13 | -4%
CC(=O)[C@@H]1CC[C@H]2[C@@H]3CC[C@@H]4CC(=O)CC[C@]4(C)[C@H]3CC[C@]12C | x | x | x | 6% | x | x
N#Cc1ccccc1NC(=O)c1cccn(Cc2ccccc2)c1=O | 18µM* | -27% | 15µM* | -10% | x | -24%
CCN(CCCl)Cc1ccccc1Br | 16µM* | 1% | u | 5%[56.1 µM] | 20 | -11%
Cc1cc(C)cc(-n2c(/C=C/c3cccc(F)c3)nc3ccccc3c2=O)c1 | 21µM* | 3% | u | 3% | x | -22%
CCCCC/C=C\C/C=C\C/C=C\CCCCC(=O)NCCc1ccc(O)c(O)c1 | x | x | x | 6% | x | x
CN1C2CC(OC(=O)C(CO)c3ccccc3)CC1C(O)C2 (stereo unspecified) | 9% | x | -7% | 4%[56.1 µM] | x | x

High-throughput results as filed in PubChem.
